Rows were chosen to be rich in hits. Some 2.4% of all compounds tested hit in one or more screens of this group.
ANO1 block – inhibitors of mouse TMEM16A calcium-activated chloride channel; Q8BHY3; HEK293 TMEM16A/YFP iodide influx fluorescence, ionomycin; normalized B-score (activity score, 25-100; higher = stronger inhibition) at 10 µM; 310,000 tested, 1.2% active; AID 588511;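 active = ratio plate-corrected score three or more library SD toward inhibition, starting fluorescence score within five deviations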;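 note: score derived from kinetic fluorescence span divided by baseline fluorescence per well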
Target sequence (Q8BHY3 whole entry, looked up): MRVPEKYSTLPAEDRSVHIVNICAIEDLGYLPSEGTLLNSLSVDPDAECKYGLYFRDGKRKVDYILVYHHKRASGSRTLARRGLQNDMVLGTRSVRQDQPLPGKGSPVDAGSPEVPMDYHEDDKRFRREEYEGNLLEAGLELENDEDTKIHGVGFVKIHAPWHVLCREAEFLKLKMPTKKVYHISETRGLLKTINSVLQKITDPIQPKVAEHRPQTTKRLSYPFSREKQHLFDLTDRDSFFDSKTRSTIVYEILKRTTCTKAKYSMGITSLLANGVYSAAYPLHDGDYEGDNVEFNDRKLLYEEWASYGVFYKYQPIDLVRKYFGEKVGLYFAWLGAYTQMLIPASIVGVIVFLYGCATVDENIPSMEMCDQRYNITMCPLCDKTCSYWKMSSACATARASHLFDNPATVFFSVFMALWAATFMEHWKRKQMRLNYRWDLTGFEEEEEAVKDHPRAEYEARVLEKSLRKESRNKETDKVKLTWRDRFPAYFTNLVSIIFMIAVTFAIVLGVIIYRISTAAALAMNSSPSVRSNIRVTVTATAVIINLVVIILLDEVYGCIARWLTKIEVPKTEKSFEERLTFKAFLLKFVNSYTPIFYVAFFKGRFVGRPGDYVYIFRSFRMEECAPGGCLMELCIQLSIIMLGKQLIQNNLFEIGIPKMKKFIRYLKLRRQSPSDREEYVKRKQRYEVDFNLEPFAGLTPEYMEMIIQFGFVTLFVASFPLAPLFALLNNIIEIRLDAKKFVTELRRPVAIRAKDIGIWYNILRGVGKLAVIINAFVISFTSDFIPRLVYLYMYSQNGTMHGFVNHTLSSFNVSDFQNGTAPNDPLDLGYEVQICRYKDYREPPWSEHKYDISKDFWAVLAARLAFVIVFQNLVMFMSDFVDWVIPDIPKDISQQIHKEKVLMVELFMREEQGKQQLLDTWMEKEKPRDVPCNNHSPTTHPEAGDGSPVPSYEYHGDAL
CRFBP-R2 block – CRF-BP/CRF-R2 complex antagonism; inhibition, % at 11.8 µM; HEK293 CRF-R2/CRF-BP, CRF-induced calcium fluorescence; 350,000 tested, 0.59% active;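 active = inhibition of the ligand-induced calcium signal above about 50% at the single tested concentration, limit read from the data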
ANO1 activ – mouse TMEM16A channel activation, primary screen. 340,000 tested, 0.3% active. B-score at 10 µM. HEK293 TMEM16A/YFP-H148Q/I152L, iodide quench fluorescence; hits give low values. Q8BHY3;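 active = fluorescence-ratio B-score plate-corrected deviation score at least 3 library SD below zero, with starting fluorescence score within 5 deviations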;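 note: channel opened by trigger with iodide after compound preincubation; score built on the fluorescence ratio of max minus min over baseline; more negative score means more quench and so TMEM16A activation or potentiation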
CRFBP-R2 agonist – CRF-BP/CRF-R2 complex agonism; activation, % at 13.2 µM; 350,000 tested, 0.46% active; HEK293 CRF-R2/CRF-BP, calcium dye fluorescence (FLIPR); percent of saturating CRF peptide response;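 active = activation of at least 50%, plus an integration ratio under a set limit after plate pattern correction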;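 note: plate controls were neutral control wells without compound for no effect and CRF at EC100 for full effect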
RTF Ca sens inh – cardiac RTF calcium desensitization. AID 493244. 340,000 tested, 0.12% active. P19429+P45379. inhibition, % at 7.15 µM. IANBD-labeled cardiac RTF, Ca2+ fluorescence;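 active = inhibition above the mean inhibition of all tested compounds plus 3 SD, cut at about 17% in these data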;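 note: assay run at fixed EC70 calcium of 1.6 mM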
cardiac RTF act – increases calcium sensitivity of human cardiac regulated thin filaments | activation, % at 7.2 µM | IANBD-labeled TnC RTF fluorescence at EC20 calcium; 0% EC20 calcium, 100% full calcium | 340,000 tested, 0.24% active | AID 493008 | P19429+P45379;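 active = activation above the mean over all tested compounds plus 3 SD, cut at about 30% in these data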;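 note: rise in fluorescence read as greater calcium sensitivity of cardiac thin filaments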
Numbers without * were called inactive.

What do the screens show for `CSc1ccccc1NC(=O)c1cc(-c2cccnc2)nc2ccc(Br)cc12`?
ANO1 block: inactive; CRFBP-R2 block: 36; ANO1 activ: inactive; CRFBP-R2 agonist: 2; RTF Ca sens inh: -6; cardiac RTF act: 0

How did Oc1ccc2ccccc2c1C=Nc1ccccc1Br do in these assays?
ANO1 block: inactive; CRFBP-R2 block: 20; ANO1 activ: inactive; CRFBP-R2 agonist: -1; RTF Ca sens inh: -5; cardiac RTF act: -8

What do the screens show for `COc1ccc(C)cc1S(=O)(=O)N1CCN(S(=O)(=O)c2cc(C)ccc2OC)CC1`?
ANO1 block: inactive; CRFBP-R2 block: 54*; ANO1 activ: inactive; CRFBP-R2 agonist: -6; RTF Ca sens inh: 0; cardiac RTF act: 4

How did O=C(c1ccccc1NS(=O)(=O)c1ccc(F)cc1)N1CCCCC1 do in these assays?
ANO1 block: inactive; CRFBP-R2 block: -22; ANO1 activ: inactive; CRFBP-R2 agonist: 2; RTF Ca sens inh: -2; cardiac RTF act: 0

What do the screens show for `CC(=O)c1c(C)[nH]c(C(=O)Nc2cccc(C(F)(F)F)c2)c1C`?
ANO1 block: inactive; CRFBP-R2 block: -11; ANO1 activ: inactive; CRFBP-R2 agonist: 2; RTF Ca sens inh: 8; cardiac RTF act: -5

What do the screens show for `CCOC(=O)Oc1ccc2c(=O)c(Oc3cccc(C)c3)coc2c1`?
ANO1 block: inactive; CRFBP-R2 block: 52*; ANO1 activ: inactive; CRFBP-R2 agonist: -4; RTF Ca sens inh: -2; cardiac RTF act: -9

Results for Cc1ccccc1OCc1n(CC(=O)OC2CC(C)CCC2C(C)C)c2ccccc2[n+]1C (configuration not stated) ?
ANO1 block: 100*; CRFBP-R2 block: -120; ANO1 activ: inactive; CRFBP-R2 agonist: 11; RTF Ca sens inh: 0; cardiac RTF act: 4

Results for CCOc1ccccc1N(CC(=O)Nc1ccc(OC)c(OC)c1)S(=O)(=O)c1ccccc1 ?
ANO1 block: inactive; CRFBP-R2 block: 0; ANO1 activ: inactive; CRFBP-R2 agonist: -3; RTF Ca sens inh: 5; cardiac RTF act: 52*

What do the screens show for `O=CN1CCN(C=O)C(O)C1O` (configuration not stated)?
CRFBP-R2 block: -7; ANO1 activ: inactive; CRFBP-R2 agonist: 2; RTF Ca sens inh: 7; cardiac RTF act: -4

Results for Cc1cccc2c(C(=O)N3CCN(c4ccccn4)CC3)cc(-c3cccc(Br)c3)nc12 ?
ANO1 block: inactive; CRFBP-R2 block: -18; ANO1 activ: inactive; CRFBP-R2 agonist: 5; RTF Ca sens inh: -5; cardiac RTF act: 1

How did COc1ccc2[nH]c3c(=O)n(/N=C/[C@H]4C(C)C=C(C)CC4C)c(=O)[nH]c3c2c1 (some centres not stated) do in these assays?
ANO1 block: inactive; CRFBP-R2 block: 8; ANO1 activ: -16*; CRFBP-R2 agonist: 0; RTF Ca sens inh: -9; cardiac RTF act: -1

How did CC1=NN2C(=N)/C(=C\c3cc(C)n(-c4cccc(C)c4)c3C)C(=O)N=C2S1 do in these assays?
ANO1 block: inactive; CRFBP-R2 block: -36; ANO1 activ: inactive; CRFBP-R2 agonist: -5; RTF Ca sens inh: 2; cardiac RTF act: -6

Results for c1ccc(NCCC2OCC3(CO2)COC(CCNc2ccccc2)OC3)cc1 (configuration not stated) ?
CRFBP-R2 block: -22; ANO1 activ: inactive; CRFBP-R2 agonist: 4; RTF Ca sens inh: -6; cardiac RTF act: -3

Results for O=C(Nc1cccc(S(=O)(=O)C(F)F)c1)c1ccc(S(=O)(=O)N2CCCCC2)cc1 ?
ANO1 block: inactive; CRFBP-R2 block: -47; ANO1 activ: inactive; CRFBP-R2 agonist: 7; RTF Ca sens inh: -2; cardiac RTF act: 0

How did NC(=O)COc1ncn(-c2ccccc2)n1 do in these assays?
ANO1 block: inactive; CRFBP-R2 block: 57*; ANO1 activ: inactive; CRFBP-R2 agonist: 1; RTF Ca sens inh: -6; cardiac RTF act: -7

What do the screens show for `OCCOCCN1CCN(C(=S)Nc2ccccc2)CC1`?
ANO1 block: inactive; CRFBP-R2 block: 70*; ANO1 activ: inactive; CRFBP-R2 agonist: -1; RTF Ca sens inh: 2; cardiac RTF act: -1

Results for Cc1ccc(C)c(CN2CCSCC2)c1 ?
ANO1 block: inactive; CRFBP-R2 block: -6; ANO1 activ: inactive; CRFBP-R2 agonist: 0; RTF Ca sens inh: -4; cardiac RTF act: -3

Source: PubChem
